Measured values published in PubChem BioAssay (NCI).
“And” between values parts separate entries of the source, which are not always exact repeats. Equal entries are not always repeated. About 83,000 compounds went through this panel and 20% of them were active in at least one assay; those are over-represented in the sample as a whole.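 48-hour exposure, single concentration, 96-well plates; percent growth endpoint where 0 means no net growth. Active: below 10.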 The source made the active and inactive calls.

Tested on: MDA-MB-468 breast
Experiment: NCI-60 one-dose screen, 48 h (100 = growth as untreated, 0 = no growth, -100 = all killed)
Details: 10 µM unless noted

Structure (SMILES)	growth
O=C1C(c2c(O)[nH]c3ncccc23)=Nc2ccccc21	42.6% (inactive)
COc1cccc(-c2nn(C(C)(C)C)cc2-c2ccnc(NCCCNS(=O)(=O)c3cccc4ccccc34)c2)c1	110% (inactive)
Oc1c(Cl)cc(Cl)c(Cl)c1Cc1c(O)c(Cl)cc(Cl)c1Cl	4.35% (active)
O=C(Cc1ccc(/C=C/C(=O)c2nccs2)cc1)Nc1ccccc1	91.7% (inactive)
CCCCCC(=O)O[C@]1(C(C)=O)CCC2C3CCC4=CC(=O)CC[C@]4(C)C3CC[C@@]21C (stereo not given in full)	-2.63% (active)
COc1cc(/C=C2\SC(N3CCCCC3)=NC2=O)ccc1OCCCCCCOc1ccc(/C=C2\SC(N3CCCCC3)=NC2=O)cc1OC	7.38% (active)
CC1(C)OC2=C(CC1Br)C(=O)C(=O)c1ccccc12 (stereo not given)	-87.1% (active)
O=S(=O)(O)C(C(I)I)S(=O)(=O)O	95.9% (inactive)
CCCCN(CCCC)CCCNc1c2c(nc3ccc(Cl)cc13)CCCC2	114% (inactive)
NS(=O)(=O)c1ccc(CCN2C(=O)c3cc(Cl)c(Cl)cc3C2=O)cc1	119% (inactive)
Cn1cc(-c2csc(-c3c[nH]c4ccc(Br)cc34)n2)c2cnccc21	-70.5% (active)
COC(=O)C(OC(C)=O)C(OC(C)=O)c1ccc(OC)c(OC)c1 (stereo not given)	108% (inactive)
NS(=O)(=O)OCC1OC(n2cnc3cncnc32)C(O)C1O (stereo not given)	5.51% [0.1 µM] (active) and -18.9% [0.1 µM] (active)
O=C(NCc1cn(Cc2cccc(Oc3ccccc3)c2)nn1)c1cccnc1Nc1ccc(F)cc1	33.5% (inactive)
O=C1CS/C(=N\Nc2cc(=O)[nH]c3ccccc23)N1c1ccccc1	96.9% (inactive)
CC(=O)N(N=Nc1ccccc1)c1cccc2ccccc12	84.7% (inactive)
CC(C)[C@H](CN)NC[C@H](C)NS(=O)(=O)c1ccc(C(C)(C)C)cc1	86.5% (inactive)
CC(=O)C1CCC2C3CC(F)C4=CC(=O)CCC4(C)C3C(O)CC12C (stereo not given)	104% (inactive)
COc1cc(C2c3cc4c(cc3C(O)C(CO)C2CO)OCO4)cc(OC)c1OC (stereo not given)	-17.7% (active)
Cc1cc(N2CCOCC2)nc(N(CCNc2ccnc3cc(Cl)ccc23)Cc2ccco2)n1	23.5% (inactive)
C[C@@H](Nc1ncnc2ccc(-c3cnc(Cl)c(NS(C)(=O)=O)c3)cc12)c1ccccc1	30.8% (inactive)
Cc1c(O)cc(-c2cnc(N/N=C\c3ccc(Cl)cc3)s2)c(O)c1C	76% (inactive)
C=C1CCC2C3(C)COC(c4ccccc4Br)OC3CCC2(C)C1C/C=C1/C(=O)OCC1OC(C)=O (stereo not given)	-34.3% (active)
Oc1cccc2ccc(-c3nnc(SCc4ccc(O)c5ncccc45)n3-c3ccccc3)nc12	6.6% (active)
COc1ccc(S(=O)(=O)N2CCCCCC2)cc1NC(=O)c1[nH]c(C)c2c1CCCCC2=O	4% (active)
